SMILES strings stand for the structures. In all, about 13,000 compounds went through this assay and about 3,200 (25%) showed an effect of 50% or more. This is one part of the list.

This note sets out measurements from PMC4552634, “A New Set of Chemical Starting Points with Plasmodium falciparum Transmission-Blocking Potential for Antimalarial Drug Discovery” (PLoS ONE, 2015).

The test relates to P. falciparum stage V gametocytes. Also on record: BacTiter-Glo ATP luminescence viability of purified stage V gametocytes in 384-well plates, per cent inhibition versus DMSO. The settings on record: 48 h, 5 µM; inhibitor.
For the compound `COc1ccc(O)c(C(=O)c2cnc3c(c2)c(-c2ccc(F)cc2)c(C#N)c(=O)n3C)c1` [TCMDC-124509], the “% Inhibition” value is listed as -11.41%.

Take `O=C(Nc1ccc(N2CCN(Cc3ccccc3)CC2)cc1)c1cccs1` [TCMDC-124320]: the “% Inhibition” value amounted to -18.09%.

Regarding `CCn1c(-c2nonc2N)nc2c(-c3cccc(NC(=O)Nc4ccc(Cl)cc4)c3)ncc(OCCCN)c21` [TCMDC-136152], the “% Inhibition” value was found to be 102.5%.

With `CNS(=O)(=O)c1ccc(NC(=O)c2cc(-c3cccnc3)nc3ccc(Br)cc23)cc1` [TCMDC-125216], the “% Inhibition” value is -3.498%.

In the case of `CC(C)(C)c1ccc(Cc2cccc3nc(N)nc(N)c23)cc1` [TCMDC-137821], the “% Inhibition” value is given as -51.22%.

Take `CS(=O)(=O)Nc1ccc(OCCCCCCOc2ccc(NS(C)(=O)=O)cc2)cc1` [TCMDC-137531]: the “% Inhibition” value is 17.32%.

For `O=C(Nc1cccc(-c2cccc(-c3nc4ccc(F)cc4[nH]3)c2)c1)Nc1ccc2c(c1)OCO2` [TCMDC-133165], the “% Inhibition” value was 6.84%.

Take `c1ccc2c(CNc3ccnc(NCc4cccc5ccccc45)n3)cccc2c1` [TCMDC-131861]: the “% Inhibition” value is on record as 43.11%.

As to `N#C/N=C(\NCCCCCCCCN/C(=N\C#N)NCCSCc1csc(N=C(N)N)n1)NCCCSc1csc(N=C(N)N)n1` [TCMDC-139456], the “% Inhibition” value is -7.363%.

With `COc1cccc([C@@H](CC(=O)Nc2cc(C(F)(F)F)ccc2OC)Nc2ccc(C#N)c3ccccc23)c1` [TCMDC-132309], the “% Inhibition” value is recorded as 11.85%.

For `O=C(NCCCNc1ccc2ccccc2n1)c1cc2c(Cl)cc(Cl)cc2[nH]1` [TCMDC-140378], the “% Inhibition” value is listed as 3.853%.

In the case of `COc1ccc2nccc([C@@H](O)CN3CCC(NC(=O)c4ccc(CN5CCN(c6cccc(C)c6)CC5C)cc4)CC3)c2c1` (stereo partly drawn) [TCMDC-140999], the “% Inhibition” value is given as -29.97%.

On to `Cc1cc(CN2CC[C@H](NC(=O)c3ccc(Cl)c(Cl)c3)C2)ccc1OC1CCN(C)C1` (stereo partly shown) [TCMDC-140281], for which the “% Inhibition” value stood at 32.63%.

On to `COc1ccc(C=Cc2ccc(-c3c(C)[nH]c(C)c(Cl)c3=O)cc2)cc1OC` [TCMDC-135788], for which the “% Inhibition” value amounted to 33.6%.

With `COc1ccc(-c2cc(Nc3nc(-c4cccc(Cl)c4)nc4ccccc34)ccn2)cc1` [TCMDC-138867], the “% Inhibition” value is reported as -54.58%.

Turning to `CCN(CCCN1CCCCC1)c1cc(C)nc(Nc2ccc(C)cc2C)n1` [TCMDC-132445], the “% Inhibition” value is 14.07%.

`CN(C)CCCOc1ccc(-c2nc(-c3ccc4c(c3)CCC4=NO)c(-c3ccncc3)[nH]2)cc1` [TCMDC-140742]: the “% Inhibition” value is reported as 7.087%.

`CN1CCN(CCCN(Cc2ccc(-c3ccc(CNCc4ccc5c(c4)OCO5)cc3)cc2)C(=O)Nc2ccccc2)CC1` [TCMDC-140607]: the “% Inhibition” value came out at 58.83%.

As to `CN1CCN(c2ccc(-c3cc(-c4cc(F)c(F)c(F)c4)cnc3N)cc2)CC1` [TCMDC-133345], the “% Inhibition” value is -8.308%.

On to `CN(C(=O)Cc1ccc(Cl)c(Cl)c1)C1CCN(CCCCCNC(=O)/C=C/c2ccc(Cl)c(Cl)c2)CC1` [TCMDC-139986], for which the “% Inhibition” value stood at -22.66%.

For the compound `COc1ccc2nccc(NN=Cc3cccnc3)c2c1` [TCMDC-142032], the “% Inhibition” value was -14.51%.

Consider `COc1ccc(CNC2Cc3ccccc3C2)cc1-c1ccc(OC)c(S(=O)(=O)NCCN2CCCC2)c1` [TCMDC-132251], for which the “% Inhibition” value worked out at 107.6%.

Consider `N=c1n(Cc2ccc(Cl)cc2)c2ccccc2n1CC(O)c1ccc(Cl)c(Cl)c1` (stereo not drawn) [TCMDC-123813], for which the “% Inhibition” value is recorded as 91.34%.

Regarding `COc1cc(Cn2ccc3c4c(N)nc(N)nc4ccc32)cc(OC)c1OC` [TCMDC-137341], the “% Inhibition” value was determined as 118.6%.

For the compound `O=C1COc2ccc(CNC3CCC(O)(CCc4ccnc5cc6c(cc45)OCCO6)CC3)nc2N1` (stereo not drawn) [TCMDC-141941], the “% Inhibition” value came to 32.09%.

As to `CC1(C)N=C(N)N=C(N)N1OCc1cc(Cl)cc2c1OCOC2` [TCMDC-131577], the “% Inhibition” value amounted to 12.67%.

Regarding `CCCCOc1c(CNCCCCCCNCc2ccc3ccccc3c2OCCCC)ccc2ccccc12` [TCMDC-137975], the “% Inhibition” value turned out to be 107.4%.

Turning to `COc1ccc2ncc(F)c([C@@H](O)CN3CCC(NCc4cc(C#N)c5c(c4)CCO5)CC3)c2n1` [TCMDC-136078], the “% Inhibition” value is reported as 86.13%.

As to `CC1(C)CCCN(Cc2c(O)ccc3c(=O)c(-c4nc5ccccc5s4)c(N)oc23)C1` [TCMDC-124009], the “% Inhibition” value was found to be -3.964%.

With `COc1ccc2nc3cc(Cl)ccc3c(Nc3ccc(Oc4ccc(Nc5c6ccc(Cl)cc6nc6ccc(OC)cc56)cc4)cc3)c2c1.Cl` [TCMDC-137674], the “% Inhibition” value is reported as -12.74%.

On to `O=C(NCCCNc1ccnc2cc(Cl)ccc12)c1ccccc1F` [TCMDC-125231], for which the “% Inhibition” value is 46.84%.

Regarding `CS(=O)(=O)Nc1ccc2[nH]cc(C3CCN(CC4CCC(NC(=O)/C=C/c5ccc(Cl)c(Cl)c5)CC4)CC3)c2c1` (stereo not drawn) [TCMDC-139641], the “% Inhibition” value amounted to -16.95%.

On to `COc1ccc(CNC2Cc3ccccc3C2)cc1-c1ccc(S(=O)(=O)NCCN2CCCC2)s1` [TCMDC-132258], for which the “% Inhibition” value amounted to 106.2%.

As to `COc1ccc2c(c1C1CCN(CCCCNC(=O)c3ccc(-c4ccc(Cl)cn4)cc3)CC1)CCCC2` [TCMDC-138576], the “% Inhibition” value is listed as -10.77%.

As to `CNCCNCc1ccc(-c2cccc(-c3nc4ccc(C(F)(F)F)cc4[nH]3)c2)cc1` [TCMDC-132826], the “% Inhibition” value is recorded as 78.68%.

For the compound `CC(C)NCC(O)Cn1c2ccc(Br)cc2c2cc(Br)ccc21` (stereo not shown) [TCMDC-124100], the “% Inhibition” value is 43.74%.

For `CCCCCCNCc1c(O)ccc2c(CNCCCCCC)c(O)ccc12` [TCMDC-137592], the “% Inhibition” value is listed as -1.678%.

`CCN(CCCN1CCCCC1)c1cc(C)nc(Nc2ccc(C)cc2Cl)n1` [TCMDC-132442]: the “% Inhibition” value is on record as 11.92%.

In the case of `CCOc1ccccc1CNc1nccc(NCc2ccccc2OC)n1` [TCMDC-135119], the “% Inhibition” value is given as 40.21%.

For `Cc1ccc(Cc2cnc(CN3CCCCC3)c(O)c2)cc1` [TCMDC-125485], the “% Inhibition” value is 30.78%.

`CC=CC1CCNC(C(O)c2ccnc3ccc(OC)cc23)C1` (stereo not drawn) [TCMDC-132000]: the “% Inhibition” value came to 38.01%.

Turning to `COc1ccc(NC(=O)[C@H](Cc2ccccc2)Nc2cc(C)nc(NCc3ccccc3C)n2)cc1` [TCMDC-134904], the “% Inhibition” value was found to be -26.59%.

Take `Cc1nccc2c(NC(=O)N[C@@H]3CCN(c4ncc(C(F)(F)F)cc4Br)C3)cccc12` [TCMDC-141942]: the “% Inhibition” value was 13.41%.

For `Cc1cc(C)cc(CC(=O)N2CCC(n3c(C)nc4ccc(C)cc43)CC2)c1` [TCMDC-124789], the “% Inhibition” value stood at 80.51%.

Turning to `Cc1cc(-c2ccc3c(c2)CCN(CCC2CCC(NC(=O)/C=C/c4ccccc4F)CC2)CC3)on1` (stereo not shown) [TCMDC-139974], the “% Inhibition” value was -78.86%.

On to `O=C(C1CC1c1ccccc1)N(Cc1ccc(-c2ccc(CNCCc3ccccc3)cc2)cc1)C1CCNCC1` (stereo not drawn) [TCMDC-141443], for which the “% Inhibition” value came to 108.5%.

For the compound `Cc1ccc(C)c2sc(N(CCCn3ccnc3)C(=O)C=Cc3cccs3)nc12` [TCMDC-124923], the “% Inhibition” value was 12.01%.

With `CNC(=O)c1cc(NCCCNCc2ccc(Cl)c(C(F)(F)F)c2)nc2ccccc12` [TCMDC-141082], the “% Inhibition” value is on record as 72.56%.

Turning to `CC(=Nc1ccc(Cl)c(Cl)c1)N(C)C` [TCMDC-137438], the “% Inhibition” value is reported as -6.563%.

For `CC(C)C(=O)NC(c1ccc(N(C)C)cc1)c1cc(Cl)c2cccnc2c1O` (stereo not shown) [TCMDC-123643], the “% Inhibition” value was 90.13%.

As for `CC(NC(=O)c1ccc(O)c(-c2ccc(Cl)c(Cl)c2)c1)C(=O)NCCN1CCOCC1` (stereo not shown) [TCMDC-140849], the “% Inhibition” value is listed as 3.738%.

For `COc1cc2ncnc(Nc3ccc(OCc4ccccc4)c(OCc4ccccc4)c3)c2cc1OC` [TCMDC-131922], the “% Inhibition” value is -20.12%.

As to `CNC(=O)c1cncc(/C=C/c2ccccc2S(N)(=O)=O)c1` [TCMDC-138266], the “% Inhibition” value is on record as 49.76%.

In the case of `CCOC(=O)CC[C@@H](NC(=O)c1ccc(NCc2ccc3ccc4nc(C)[nH]c(=O)c4c3c2)cc1F)C(=O)N[C@@H](Cc1c[nH]c2ccccc12)C(=O)OCC` [TCMDC-137320], the “% Inhibition” value is listed as 27.07%.

For the compound `CN(C)c1ccc(-c2csc(C(=O)NCC3CCN(CC4CCCCC4)C3)c2)cc1.O=C(O)C(F)(F)F` (stereo not drawn) [TCMDC-134424], the “% Inhibition” value came out at 97.4%.

In the case of `COc1ccccc1CCNc1nc(C)cc(NCCC(=O)NCCOc2ccccc2)n1` [TCMDC-134799], the “% Inhibition” value was determined as 41.79%.

`CCN(CC)CCOc1c(Cl)cc(Cl)cc1CNCCCNc1cc(=O)c2ccccc2[nH]1` [TCMDC-139684]: the “% Inhibition” value is recorded as 26.89%.

For the compound `CCCCNCc1ccc(-c2nc(CN(CCCn3ccnc3)C(=O)C3COc4ccccc4O3)cs2)cc1` (stereo not shown) [TCMDC-141702], the “% Inhibition” value is 64.34%.

In the case of `CCOC(=O)c1cc(C(=O)NCCCCN2CCC(c3ccc(CC)cc3OCC)CC2)ccc1-c1ccc(C(F)(F)F)cc1` [TCMDC-138755], the “% Inhibition” value is recorded as 83.47%.

Regarding `Cc1[nH]c2ccccc2c1C1=CCN(CCCCCC23CCCc4cccc(c42)NC3=O)CC1` (stereo not shown) [TCMDC-140463], the “% Inhibition” value is -65.61%.

In the case of `Cn1ccnc1Sc1ncccc1[N+](=O)[O-]` [TCMDC-123944], the “% Inhibition” value was 5.094%.

Take `CNC(=O)Cc1ccc(C(=O)Nc2cccc(-c3cccc(-c4nc5c(C)cccc5[nH]4)c3)c2)cc1` [TCMDC-137075]: the “% Inhibition” value was determined as -29.46%.

As to `COc1ccc2nc(-c3cc(-c4ccc(NC(=O)C(C)C)cc4)cnc3N)[nH]c2c1` [TCMDC-135322], the “% Inhibition” value is recorded as 10.64%.

Take `O=C(Nc1ccc(Cl)c(Cl)c1)Nc1ccccc1N1CCNCC1` [TCMDC-133727]: the “% Inhibition” value came to 92.01%.

Turning to `CC(Sc1nc(-c2ccccc2)c(-c2ccccc2)o1)C(=O)NC1CC1` (stereo not drawn) [TCMDC-125313], the “% Inhibition” value is 34.01%.

On to `CCN(CCNc1nc(NCCc2cnc[nH]2)nc(N(CCC#N)Cc2ccccc2)n1)c1cccc(C)c1` [TCMDC-139258], for which the “% Inhibition” value was determined as -10.46%.

In the case of `NCCNc1ccnc2cc(Cl)ccc12` [TCMDC-125850], the “% Inhibition” value is listed as 23.17%.
